Assay results: PubChem BioAssay AID624255 (Broad Institute, 2012)
Among all 77,000 compounds or so, about 4,600 (6%) were called active. Another 1% or so got no clear call; they are omitted. Shown is part of a subset that was picked to be rich in actives. A number with no mark means an inactive call.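 Rule for the calls: active = mean inhibition above about 93%, with at least 55% of replicates each passing it (limit read from the data, passing the limit was not always enough); inconclusive = only one of those two conditions holds; inactive = neither condition holds.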

Test: growth inhibition of T. cruzi in host fibroblasts – cell-based, beta-gal Tulahuen parasites, NIH3T3 host, luminescence, primary screen (AID 624255)
Conditions: T. cruzi beta-gal in NIH3T3, GalScreen luminescence, 90 h; at 8.34 µM; stronger effect = higher value

Q: Which inhibition does the source give for `COC(=O)C[C@@H]1CC[C@@H]2[C@H](COc3ccc(NC(=O)c4ccccc4OC)cc3C(=O)N2C)O1` here?
A: Its inhibition is 44.4%.

Q: With `C[C@H]1CN([C@@H](C)CO)C(=O)c2ccccc2-c2ccccc2CO[C@@H]1CN(C)S(=O)(=O)c1ccc(C(F)(F)F)cc1` as the compound, how does the inhibition read?
A: The inhibition was 105% (active).

Q: With `C[C@@H](NC(=O)C[C@@H]1CC[C@H]2[C@@H](COC[C@@H](O)CN2C(=O)Nc2cccc(F)c2)O1)c1ccccc1` as the compound, how does the inhibition read?
A: Its inhibition is 33.4%.

Q: With `C[C@@H]1CN([C@@H](C)CO)C(=O)c2cc(NS(=O)(=O)c3cn(C)cn3)ccc2O[C@@H](C)CCCCO[C@H]1CN(C)S(=O)(=O)c1cn(C)cn1` as the compound, how does the inhibition read?
A: The inhibition was -14.8%.

Q: For `COCC(=O)N1CCCCN2[C@H](CO)[C@H](c3ccc(C#Cc4ccc(OC)cc4)cc3)[C@H]2C1`, which inhibition is on record?
A: The inhibition was 72.8%.

Q: For `C[C@@H]1CCCCO[C@@H](CN(C)C(=O)Nc2ccc(C(F)(F)F)cc2)[C@H](C)CN([C@H](C)CO)C(=O)c2cc(NC(=O)c3ccccc3)ccc2O1`, which inhibition is on record?
A: Its inhibition is 94.9%.

Q: With `N#Cc1cccc(-c2ccc3c(c2)[C@H]2[C@H](CCN2S(=O)(=O)c2ccc(F)cc2)[C@@H](CO)N3)c1` as the compound, how does the inhibition read?
A: The inhibition was 19.2%.

Q: For `Cc1noc(C)c1S(=O)(=O)N(C)C[C@H]1Oc2ccc(N(C)C)cc2CC(=O)N([C@H](C)CO)C[C@@H]1C`, which inhibition is on record?
A: The inhibition was 97.3% (active).

Q: For `CCC(=O)NC[C@H]1[C@@H](c2ccc(C3=CCCC3)cc2)[C@@H](CO)N1C(=O)C1CC1`, which inhibition is on record?
A: The inhibition was 21.5%.

Q: For `C[C@H](CO)N1C[C@H](C)[C@@H](CN(C)S(=O)(=O)c2cccc(F)c2)OCc2ccccc2-c2c(n(C)c3ccccc23)C1=O`, which inhibition is on record?
A: Its inhibition is 98% (active).

Q: For `N#C[C@@H]1[C@@H](c2ccc(C#Cc3cccc(F)c3)cc2)[C@@H](CO)N1C(=O)C1CCC1`, which inhibition is on record?
A: The inhibition was 101% (active).

Q: With `CCCN(C)C[C@H]1OCCCC[C@@H](C)Oc2ccc(NC(=O)CCC(F)(F)F)cc2C(=O)N([C@H](C)CO)C[C@H]1C` as the compound, how does the inhibition read?
A: Its inhibition is 67.3%.

Q: For `O=C(C[C@@H]1CC[C@H]2[C@@H](COC[C@H](O)CN2C(=O)Nc2ccc(Cl)cc2)O1)NCC1CC1`, which inhibition is on record?
A: The inhibition was 9.76%.

Q: With `C[C@@H]1CN([C@@H](C)CO)C(=O)c2c(c3ccccc3n2C)-c2ccccc2CO[C@@H]1CN(C)S(=O)(=O)c1ccc(F)cc1` as the compound, how does the inhibition read?
A: Its inhibition is -18%.

Q: Which inhibition does the source give for `C[C@@H]1CN([C@@H](C)CO)C(=O)c2cc(NC(=O)Nc3cccc4ccccc34)ccc2O[C@H]1CN(C)Cc1ccc(Oc2ccccc2)cc1` here?
A: Its inhibition is 121% (active).

Q: Which inhibition does the source give for `COCCNC(=O)C[C@H]1CC[C@H]2[C@H](COc3ccc(NC(=O)C4CCOCC4)cc3C(=O)N2C)O1` here?
A: The inhibition was 17.3%.

Q: For `CO[C@@H]1CC[C@@H]2CCOc3ccc(C#N)cc3C(=O)N(C)C[C@H](c3ccccc3)CC(=O)N(C)C[C@H]1O2`, which inhibition is on record?
A: The inhibition was 5.08%.

Q: With `CO[C@@H]1CN(C)C(=O)c2ccc(NC(=O)Nc3cc(Cl)cc(Cl)c3)cc2OC[C@H](C)NC[C@H]1C` as the compound, how does the inhibition read?
A: The inhibition was -5.93%.

Q: With `COc1ccc(CN(C)C[C@@H]2OCCCC[C@H](C)Oc3ccc(NC(=O)c4ccccc4)cc3C(=O)N([C@H](C)CO)C[C@H]2C)cc1` as the compound, how does the inhibition read?
A: The inhibition was 76.8%.

Q: Which inhibition does the source give for `Cc1noc(C)c1NC(=O)N(C)C[C@@H]1OCCCC[C@H](C)Oc2ccc(NC(=O)NC3CCCCC3)cc2C(=O)N([C@H](C)CO)C[C@@H]1C` here?
A: The inhibition was 22.8%.

Q: For `COc1ccc(S(=O)(=O)Nc2ccc3c(c2)C(=O)N([C@@H](C)CO)C[C@H](C)[C@@H](CN(C)S(=O)(=O)c2ccc(F)cc2)OCCCC[C@H](C)O3)cc1`, which inhibition is on record?
A: Its inhibition is 85%.

Q: Which inhibition does the source give for `O=C(c1cccnc1)N1C[C@H]2[C@@H](c3ccccc31)[C@H](CO)N2C(=O)C1CCCCC1` here?
A: The inhibition was 19.5%.

Q: For `O=C(C[C@@H]1C=C[C@H](NC(=O)Nc2ccc3c(c2)OCO3)[C@H](CO)O1)NCc1ccccc1`, which inhibition is on record?
A: Its inhibition is 17.2%.

Q: With `CNC(=O)C[C@@H]1CC[C@H]2[C@@H](COc3ccc(NC(=O)NCc4ccccc4)cc3C(=O)N2C)O1` as the compound, how does the inhibition read?
A: Its inhibition is -25%.

Q: Which inhibition does the source give for `CCNC(=O)C[C@H]1CC[C@@H]2[C@H](COC[C@H](O)CN2S(=O)(=O)c2ccc(Oc3ccccc3)cc2)O1` here?
A: The inhibition was 2.89%.

Q: With `O=C(CC1CC1)N1[C@H](CO)[C@@H]2c3ccccc3N(S(=O)(=O)c3ccc(F)cc3)C[C@@H]21` as the compound, how does the inhibition read?
A: Its inhibition is 18.3%.
